Screens (PubChem)
HTR2A ag = agonists of mouse serotonin 5-HT2A receptor (HTR2A). CHO-K1 mHTR2A beta-arrestin complementation, luminescence; percent of 30 µM serotonin response. activation, % at 7.6 µM. 0.66% of 360,000 active. AID 624169;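 active = activation above a run cutoff, the mean activation of all tested compounds plus 3 SD, cut at about 14% in these data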
CRFR2-BP antag = CRF-BP/CRF-R2 complex antagonism. HEK293 CRF-R2/CRF-BP, CRF-induced calcium fluorescence. inhibition, % at 11.8 µM. 0.59% of 350,000 active. AID 588475;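 active = inhibition of the ligand-induced calcium signal above about 50% at the single tested concentration, limit read from the data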
TLR4-MyD88 BLA = inhibitors of human TLR4-MyD88 binding; 0.18% of 200,000 active; inhibition, % at 8.4 µM; HeLa CL3-4 TLR4/MyD88 BLA complementation, FRET ratio; AID 861; in the data active = inhibition above about 25%
TLR9-MyD88 inh = blocks human TLR9 binding to MyD88 | Q9NR96+Q99836 | CHO BLA complementation TLR9-MyD88, CCF4 FRET ratio | inhibition, % at 4.98 µM | 0.21% of 340,000 active | AID 504734;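 active = inhibition above the mean over all tested compounds plus 3 SD, cut at about 21% in these data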
ABHD5 PLIN5 PPI = ABHD5-PLIN5 protein interaction inhibition; 0.78% of 360,000 active; Q00G26+Q8WTS1; Split G. princeps luciferase complementation, luminescence, 4 h; AID 602281; inhibition, % at 4 µM;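 active = inhibition above the mean inhibition across every tested compound plus 3 SD, cut at about 22% in these data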
NOD2 RIPK2 PPI = inhibitors of human NOD2-RIPK2 interaction; O43353; CHO BLA complementation NOD2-RIPK2, CCF4 ratio; inhibition, % at 4.98 µM; 0.38% of 360,000 active; in the data active = inhibition above about 21%
OPRM1 ag = counter-screen for mouse HTR2A agonists: human mu opioid receptor agonists; shares compounds with HTR2A ag; U2OS OPRM1 beta-arrestin PathHunter, luminescence; DMSO 0%, DAMGO 9.3 µM 100%; activation, % at 9.3 µM; 5.3% of 2,300 active; AID 624380;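 active = mean activation above the mean of DMSO-only wells plus 3 SD, cut at about 0.5% in these data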
HTR2A ag conf = confirmation of mouse HTR2A serotonin receptor agonists; shares compounds with HTR2A ag; CHO-K1 PathHunter beta-arrestin recruitment, luminescence; DMSO 0%, 30 µM serotonin 100%; activation, % at 7.6 µM; 19% of 2,300 active; AID 624381;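 active = mean activation across triplicates above the hit threshold derived in the original primary screen, cut at about 15% in these data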
Each line names hits and unclear results; the compound was inactive in the other large screens (follow-up assays come after a bar, where shown). Shown are actives, neighbours in structure and some others; about 2.4% of the full set was active somewhere.

Cc1[nH]n(-c2ccccc2)c(=O)c1N=Nc1ccccc1C(=O)O	HTR2A ag 18 (no result: TLR4-MyD88 BLA) | OPRM1 ag inactive | HTR2A ag conf inactive
CCNC(=O)N(C)c1c(CC)nc2ccc(C(=O)N3CCN(S(=O)(=O)CC)CC3)cn12	none (no result: CRFR2-BP antag, TLR4-MyD88 BLA, TLR9-MyD88 inh)
C/C(CC(=O)Nc1ccc(N(C)C)cc1)=N\NC(=O)c1ccccc1Cl	HTR2A ag 16 (no result: TLR4-MyD88 BLA) | OPRM1 ag 0.9 | HTR2A ag conf inactive
COc1ccc(CN(C)C(=O)c2ccc(NS(=O)(=O)c3ccc(C)c([N+](=O)[O-])c3)cc2)c(OC)c1OC	HTR2A ag 18.5 (no result: TLR4-MyD88 BLA) | OPRM1 ag inactive | HTR2A ag conf inactive
Cc1ccc(-c2nc3ccccc3n2C(C(=O)NC(C)(C)C)C2CC2)cc1 (stereo not given)	none (no result: CRFR2-BP antag, TLR4-MyD88 BLA, TLR9-MyD88 inh)
Cc1ccc(CN2CCN(/N=C/c3ccc(C(=O)O)cc3)CC2)c(C)c1	none
CNc1cncc(-c2cc(OC)c(OC)c(OC)c2)n1	none (no result: CRFR2-BP antag, TLR4-MyD88 BLA, TLR9-MyD88 inh)
COc1ccc(S(=O)(=O)NCc2nc3nc(C)cc(C)n3n2)cc1OC	none (no result: TLR4-MyD88 BLA)
COC(=O)/C=C1\OCc2ccccc21	none (no result: CRFR2-BP antag, TLR4-MyD88 BLA, TLR9-MyD88 inh)
CC1(C)Cc2cccc(OCC(=O)N3CCN(c4ccccc4F)CC3)c2O1	none (no result: TLR4-MyD88 BLA)
Cc1nc(CCNC(=O)CC2C(=O)NCCN2Cc2ccoc2)nc2c1CCCC2 (stereo not given)	none
Cc1ccc(Cl)cc1-c1cc(C(=O)NCC2CCCCC2)[nH]n1	none (no result: CRFR2-BP antag, TLR4-MyD88 BLA, TLR9-MyD88 inh)
COC(=O)C1=C(C)NC(=O)CC1c1cccc(Cl)c1Cl (stereo not given)	HTR2A ag 23.9 | OPRM1 ag inactive | HTR2A ag conf inactive
Cc1cccc(Sc2ccc([N+](=O)[O-])cn2)c1	none
CCCc1nc2ccc(C)cn2c1Cc1cccc(Cl)c1	none (no result: CRFR2-BP antag, TLR4-MyD88 BLA, TLR9-MyD88 inh)
CC(C)N=c1c([N+](=O)[O-])nn(C)n1O	HTR2A ag 15.3 | OPRM1 ag inactive | HTR2A ag conf inactive
Cc1cc(N2CCC(C)CC2)c(F)cc1[N+](=O)[O-]	none
CCNc1nc(OC)nc(Oc2ccc(=O)n(-c3ccccc3)n2)n1	HTR2A ag 18.1 | OPRM1 ag inactive | HTR2A ag conf inactive
CCCCCC(=O)Nc1cccc(C2=NOC3(C2)C[C@H](C(N)=O)N(C(=O)COc2ccc(Cl)cc2)C3)c1 (stereo not given in full)	HTR2A ag 22 (no result: TLR4-MyD88 BLA) | OPRM1 ag inactive | HTR2A ag conf inactive
Cc1ccc(O)c(NC(=O)c2cc3nc4c(c(C(F)(F)F)n3n2)CCc2ccccc2-4)c1	HTR2A ag 15.8 | OPRM1 ag inactive | HTR2A ag conf inactive
O=C1CCCC(=O)N1c1ccc(F)cc1	none (no result: TLR4-MyD88 BLA)
Fc1ccc(C2CC(c3ccco3)=NN2c2ccccc2)cc1 (stereo not given)	none
Oc1ccc(CCNc2c3ccccc3nc3ccccc23)cc1O	HTR2A ag 42 (no result: TLR4-MyD88 BLA) | OPRM1 ag inactive | HTR2A ag conf 58
COc1ccc(CN2C[C@@H](CO)O[C@@H](n3cnc4c(NCc5ccco5)ncnc43)C2)cc1	none (no result: CRFR2-BP antag, TLR4-MyD88 BLA, TLR9-MyD88 inh)
O=C(NCCCO)C(=O)NCC1OCCCN1S(=O)(=O)c1cccs1 (stereo not given)	HTR2A ag 16 (no result: TLR4-MyD88 BLA) | OPRM1 ag 0.9 | HTR2A ag conf inactive
CC1(C(=O)NCc2cccs2)Cc2c(-c3cccc(C(F)(F)F)c3)ccnc2O1 (stereo not given)	none (no result: CRFR2-BP antag, TLR4-MyD88 BLA, TLR9-MyD88 inh)
Cc1cc(C)n2nc(CNS(=O)(=O)c3ccc(C(C)(C)C)cc3)nc2n1	HTR2A ag 22 (no result: CRFR2-BP antag, TLR4-MyD88 BLA, TLR9-MyD88 inh) | OPRM1 ag inactive | HTR2A ag conf inactive
Cc1ccc(SCCNC(=O)C(C)C)cc1	HTR2A ag 16 | OPRM1 ag inactive | HTR2A ag conf inactive
CCc1nnc(NS(=O)(=O)c2ccc(NC(=O)CCC(=O)O)cc2)s1	HTR2A ag 15.2 (no result: TLR4-MyD88 BLA) | OPRM1 ag inactive | HTR2A ag conf inactive
CCCn1c(N)c(Sc2ccc([N+](=O)[O-])cc2)c(=O)n(CCC)c1=O	HTR2A ag 17 | OPRM1 ag inactive | HTR2A ag conf inactive
Cc1ccccc1OCC(=O)NCC(c1cccs1)N1CCOCC1 (stereo not given)	HTR2A ag 18 (no result: TLR4-MyD88 BLA) | OPRM1 ag inactive | HTR2A ag conf inactive
CCOc1ccc(/C=C\c2nc(O)c([N+](=O)[O-])c(=O)[nH]2)cc1OCC	HTR2A ag 15 (no result: TLR4-MyD88 BLA) | OPRM1 ag inactive | HTR2A ag conf inactive
COCCNc1nc2cc(-c3cccc(Cl)c3)sc2c(=O)n1C	none (no result: CRFR2-BP antag, TLR4-MyD88 BLA, TLR9-MyD88 inh)
O=C1NC[C@H](Cc2ccc(O)cc2)N(CCc2cc(C(F)(F)F)cc(C(F)(F)F)c2)C1=O	none (no result: CRFR2-BP antag, TLR4-MyD88 BLA, TLR9-MyD88 inh)
COC(=O)CNc1c(-c2ccccn2)nc2ccc(Br)cn12	HTR2A ag 19 | OPRM1 ag inactive | HTR2A ag conf inactive
Cc1ccccc1CN1C(=O)CN(S(C)(=O)=O)CC1(C)C(=O)NC(C)C (stereo not given)	none (no result: CRFR2-BP antag, TLR4-MyD88 BLA, TLR9-MyD88 inh)
Cc1cc(CNC(=O)COc2ccccc2)c2ccccc2n1	HTR2A ag 16 | OPRM1 ag inactive | HTR2A ag conf inactive
CCc1nnc(NS(=O)(=O)c2ccc(NS(=O)(=O)c3ccc(NC(C)=O)cc3)cc2)s1	none (no result: HTR2A ag, CRFR2-BP antag, TLR9-MyD88 inh, ABHD5 PLIN5 PPI, NOD2 RIPK2 PPI)
Cc1ccccc1CN1CCN(C(=O)c2ccco2)CC1	HTR2A ag 25 (no result: TLR4-MyD88 BLA) | OPRM1 ag inactive | HTR2A ag conf 85
NC(=S)NN=C1C=CCCC1	HTR2A ag 19 (no result: TLR4-MyD88 BLA) | OPRM1 ag inactive | HTR2A ag conf inactive
CC(C)NC(=O)C1(C)CN(S(C)(=O)=O)CC(=O)N1C1CCN(Cc2ccccc2)CC1 (stereo not given)	HTR2A ag 27 (no result: CRFR2-BP antag, TLR4-MyD88 BLA, TLR9-MyD88 inh) | OPRM1 ag inactive | HTR2A ag conf inactive
c1ccc(CCN=C2CCCc3c2[nH]c2ccccc32)cc1	HTR2A ag 15.3 (no result: TLR4-MyD88 BLA) | OPRM1 ag inactive | HTR2A ag conf 28.4
CC(C)[C@H](NC(=O)[C@@H]1Cc2ccccc2CN1C(=O)OC(C)(C)C)C(=O)NCC1CCCO1 (stereo not given in full)	none (no result: TLR4-MyD88 BLA)
COc1ccc(CCC(=O)N2c3ccccc3N=C(c3ccc4c(c3)OCO4)C2C(=O)NCc2ccccc2)cc1 (stereo not given)	none (no result: CRFR2-BP antag, TLR4-MyD88 BLA, TLR9-MyD88 inh)
CN(C)C(CNC(=O)c1cccc(S(=O)(=O)Nc2ccccc2Cl)c1)c1ccco1 (stereo not given)	none (no result: TLR4-MyD88 BLA)
NS(=O)(=O)c1ccc(N2N=C(c3ccccc3)CC2c2ccccc2Br)cc1 (stereo not given)	none (no result: TLR4-MyD88 BLA)
CC(=O)C1=CCC(c2ccc(Cl)cc2)N(S(=O)(=O)c2ccccc2)C1 (stereo not given)	none (no result: CRFR2-BP antag, TLR4-MyD88 BLA, TLR9-MyD88 inh)
CC(=O)c1ccc(NC(=O)CCNS(=O)(=O)c2cccc3nonc23)cc1	HTR2A ag 36 | OPRM1 ag inactive | HTR2A ag conf inactive
